# Screens as filed in PubChem BioAssay.
# Shown are actives, neighbours in structure and some others; about 19% of the full set was active somewhere.
# HT1080 IDH1KD tx: HT-1080 IDH1 knockdown cell toxicity (counter line) | HT-1080 IDH1 knockdown viability, ATP luminescence, 48 h | AID 686971 | Potency, µM (titrated, usually from 46.1 µM), inactives show at the top dose activity, negative = toxicity, hits mostly cytotoxic | 2% of 360,000 active;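 also: 0% = DMSO wells and -100% = cell-free medium wells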
#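 Cytotoxicity counter-line: IDH1KD HT-1080, 48 h, CellTiter-Glo. Curves classed by r2, magnitude and activity.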
# KB-3-1 tox: KB-3-1 parental cell cytotoxicity; 1.4% of 400,000 active; KB-3-1 viability, CellTiter-Glo ATP luminescence, 72 h; AID 1347075; Potency, µM (highest dose often 46.1 µM), actives largely listed as cytotoxic; also: nearly all actives have a fitted effect of over 60% in size
#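 KB-3-1 cells, DMEM (no phenol red) + 10% FBS; compound by pin transfer, 72 h, 37 °C. Readout: CellTiter-Glo luminescence after 10 min. Data normalized, curve-fitted.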
# TDP1 cell noCPT: qHTS for Inhibitors of human tyrosyl-DNA phosphodiesterase 1 (TDP1): qHTS in cells in absence of CPT. DT40 Tdp1-/- hTDP1 cells, no CPT, ATP luminescence, 48 h. Potency, µM (top dose mostly 46.2 µM), without a hit: top-dose activity change, negative = growth inhibition, hits mostly inhibitors. 15% of 420,000 active. AID 686978, 2013; also: nearly all actives have a fitted effect of over 55% in size
#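 Growth kinetics read by CellTiter-Glo luminescence after ≥48 hr at 37 °C. Cells: DT40 Tdp1-/- stably carrying human TDP1, 400 per well, compound exposure in the absence of CPT (DMSO vehicle).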
# HT1080NT lethal: kills 2HG-producing HT-1080-NT fibrosarcoma cells. AID 686970. HT-1080-NT fibrosarcoma viability, CellTiter-Glo ATP luminescence, 48 h. 1.6% of 360,000 active. Potency, µM (series often up to 46.1 µM), for inactives: top-dose activity, negative = less viability, usual class: cytotoxic;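 also: NT is the 2HG producing partner of a matched IDH1 knockdown line; 0% = DMSO-treated cells and -100% = media-only wells without cells; nearly all actives have a fitted effect of over 55% in size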
#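 Compounds were tested in concentration-response format on HT-1080-NT cells for 48 hours at 37 degrees C. Cell viability came from CellTiter-Glo luminescence; curves were classified by r2, response magnitude and activity.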
# KB-V1 cytotox: kills drug-selected multidrug resistant KB-V1 cells | 3.4% of 400,000 active | AID 1347076 | KB-V1 MDR cells viability, CellTiter-Glo, 72 h | Potency, µM (series often up to 46.1 µM), hits mostly cytotoxic; also: nearly all actives have a fitted effect of over 60% in size
#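 Cells of the MDR subline KB-V1 are plated, dosed with compound at multiple concentrations, and incubated 72 h at 37 degrees C; CellTiter-Glo is then added and luminescence read after 10 min.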
# TDP1 cell CPT: growth inhibition of DT40 Tdp1-/-;hTDP1 cells with camptothecin (screen for TDP1 inhibitors); chicken DT40 Tdp1-/-;hTDP1 cells + 20 nM CPT, ATP luminescence, 48 h; Potency, µM (highest dose often 46.2 µM), without a hit: at the top dose activity change, negative = growth inhibition, actives largely listed as inhibitors; 12% of 420,000 active; AID 686979; also: nearly all actives have a fitted effect of over 55% in size
#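 Cell growth measured by CellTiter-Glo luminescence after a minimum 48 h, 37 C compound exposure with 20 nM CPT in Tdp1-knockout DT40 cells stably expressing hTDP1, seeded 400/well; qHTS titration format.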
# Starred values were filed as active, the others as inactive; i = inactive; ? = inconclusive; nt = no result shown; [ ] = another dose, or the depositor's remark. Calls follow the shape of the dose curve; as a rule, active = well fitted curve in the direction sought with a large enough effect; inconclusive = small, poorly fitted or top-dose-only effect, or another doubt; inactive = no such curve, though single readings can be large; an effect the other way counts as inactive or inconclusive. Unless noted, % is scaled to controls: 0 for no effect and ±100 for the full control effect; potency is read from the fitted curve at half-maximal effect.
SMILES,HT1080 IDH1KD tx,KB-3-1 tox,TDP1 cell noCPT,HT1080NT lethal,KB-V1 cytotox,TDP1 cell CPT
Cc1ccc(NC(=O)C(c2ccccc2)c2ccccc2)nc1,-10%,i,?,-5%,i,21µM*
Cc1nc2ccc(NC(=O)c3cccc(S(=O)(=O)N(C)c4ccccc4)c3)cc2s1,?,?,6.5µM*,?,?,3.7µM*
Cc1sc2nc(CSCC(=O)Nc3ccc(Cl)cc3F)[nH]c(=O)c2c1C,-4%,i,-4%,-3%,?,3%
Cc1cc(Cl)ccc1OCC(=O)N/N=C/c1ccc(OC2OC(CO)C(O)C(O)C2O)cc1 (configuration not stated),-16%,i,-8%,-14%,i,1%
CCCCN(C(=O)c1nn(C)c(=O)c2ccccc12)c1c(N)n(CC(C)C)c(=O)[nH]c1=O,0%,i,-8%,-1%,i,-17%
COc1ccc(-c2cc3nc(C)c(CCC(=O)NCCc4ccc(Cl)cc4)c(C)n3n2)c(OC)c1,nt,i,29µM*,nt,i,13µM*
c1ccc2c(c1)oc1c(Nc3ccc4c(c3)OCCO4)ncnc12,?,i,?,?,?,8.9µM*
COc1cc2c(=O)c(S(=O)(=O)c3ccc(F)cc3)cn(Cc3ccccc3C)c2cc1OC,nt,i,18µM*,nt,i,16µM*
COc1cc(Cl)c(NC(=O)CN2C(=O)c3cccnc3Sc3ccccc32)c(OC)c1,nt,nt,?,nt,nt,1%
CS(=O)(=O)c1ccc(Cl)c(NC(=O)C2CCCCN2S(=O)(=O)c2ccccc2)c1 (configuration not stated),-1%,i,?,8%,i,-19%
CCCCNc1ncnc2c1cnn2-c1ccccc1,15µM*,6.5µM*,2.6µM*,?,?,2.3µM*
CCCCOC(=O)CSc1nnc(-c2cc(OC)c(OC)c(OC)c2)o1,2%,i,4%,11%,i,-5%
CCSC1=C(C#N)C(c2ccc(Cl)cc2)C2=C(CCCC2=O)N1 (configuration not stated),?,i,1.5µM*,?,i,1.5µM*
Cc1cccc(Cn2cnc3c(nnn3Cc3ccc(Cl)cc3)c2=O)c1,-15%,i,16µM*,?,i,?
O=C(CN(CCO)Cc1ccccc1)N1CCN(S(=O)(=O)c2ccccc2)CC1,-1%,i,-6%,-1%,i,-2%
CC(C)=NOCC(=O)Nn1c(COc2ccccc2)nc2ccccc2c1=O,-4%,i,7%,-3%,i,-9%
CCOC(=O)C1=CNS(=O)(=O)NC1c1ccc(C(=O)OC)cc1 (configuration not stated),3%,i,-1%,2%,i,2%
Cc1ccc(Cl)cc1-c1cc(C(=O)NCc2ccc(C(F)(F)F)cc2)[nH]n1,?,i,16µM*,?,i,21µM*
CCCCC1C(=O)NN(c2ccccc2)C1=O (configuration not stated),4.6µM*,?,-6%,1.8µM*,i,19%
CCc1ccc2[nH]c(=O)c(CN(CCCN3CCOCC3)C(=O)Nc3ccc(F)cc3)cc2c1,?,?,13µM*,?,i,?
CCN1CCN(CCCNC(=O)CNC(=O)c2nn(-c3ccc(OC)cc3OC)c(=O)c3ccccc23)CC1,16%,i,-17%,13%,i,-22%
CCc1nnc(NS(=O)(=O)c2ccc(N/C=C\C(=O)c3ccc(C)cc3)cc2)s1,-1%,i,8%,-5%,?,-13%
COc1ccc(CNC(=O)Nc2ccc3c(c2)c(=O)n(C)n3Cc2cc(C)cc(C)c2)cc1,-1%,i,?,24%,i,21µM*
Nc1nc2c(ncn2-c2ccccc2)c(=O)[nH]1,-2%,i,2%,-4%,i,-5%
Cc1cc(Nc2nc3ccccc3nc2Cl)n(-c2ccc([N+](=O)[O-])cc2)n1,-5%[9.24 µM],i,13µM*,?,?,18µM*
SMILES,HT1080 IDH1KD tx,KB-3-1 tox,TDP1 cell noCPT,HT1080NT lethal,KB-V1 cytotox,TDP1 cell CPT
O=C(COC(=O)c1ccccc1NCCO)NCc1cccs1,6%,i,-1%,3%,i,-2%
Cc1cccc(N2CCN(C(=O)C3CCCN(C(=O)c4cc5sccc5n4C)C3)CC2)c1C (configuration not stated),nt,i,23µM*,nt,i,23µM*
O=C(/C=C/c1ccc(OC(F)(F)F)cc1)Nc1cccc([S+](=O)([O-])Nc2ccccc2F)c1,nt,i,nt,nt,i,nt
O=C(Nc1ccccc1C(=O)N1CCN(c2cccc(Cl)c2)CC1)C1=CSCCO1,-7%,i,21µM*,-18%,i,11%
CCCOc1ccc(C(F)(F)F)cc1NC(=O)CCc1c(C)noc1C,-6%,i,?,0%,i,?
Cc1ccc(C(=O)C2CCNCC2)cc1,5%,i,-21%,12%,i,-20%
CCN(CC)C(=S)NC(=O)Cc1ccccc1,8%,i,-6%,10%,i,4%
Cc1cccc(N2CCN(C(=O)C3CCN(C(=O)c4cc5sccc5n4C)CC3)CC2)c1C,nt,i,8.2µM*,nt,i,12µM*
CC(C)=NNc1cnnc2ccc([N+](=O)[O-])cc12,-14%,i,13µM*,-25%,i,13µM*
COc1ccc(C(=O)C2CCCN(Cc3ccc4c(c3)OCCO4)C2)cc1F (configuration not stated),-6%,i,-21%,-11%,i,?
O=C(CNC(=O)c1ccco1)OCC(=O)c1ccc(Br)cc1,8%,i,3%,10%,i,11%
COc1ccc(NC(=O)N2CCC(c3nc4ccccc4[nH]3)CC2)cc1,-8%,i,2%,-8%,i,2%
Cc1c(/C=N\NC(=O)c2c[nH]c3ccccc23)cnn1C,-5%,i,-12%,8%,i,-2%
COc1cc(CNC2CCCC2)cc(Cl)c1OCc1ccc(F)cc1,21µM*,?,15µM*,16µM*,?,?
COc1ccc(OC)c(S(=O)(=O)NC(=O)C2(C)CCN2C(=O)Cc2ccccc2)c1 (configuration not stated),8%,i,-11%,21%,i,-7%
CCOC(=O)c1cccc(NC(=O)C2CCN(S(=O)(=O)c3cn(C)cn3)CC2)c1,nt,nt,-18%,nt,nt,0%
